Screening data deposited in PubChem by National Center for Advancing Translational Sciences (NCATS).
Shown are actives, neighbours in structure and some others; about 1.2% of the full set was active somewhere.
RXFP1 antag: RXFP1 (human) relaxin receptor antagonism | AID 1259400 | actives 0.59% (n = 350,000) | Q9HBX9 | activity change, negative = inhibition, % at 57.5 µM | HEK293-RXFP1, relaxin-stimulated cAMP HTRF, 30 min; stronger effect = lower value;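 active = activity change of -60% or lower, but not beyond a set lower limit; inconclusive = change between -60% and -40%, or beyond the set limit; inactive = change above -40%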; note: % is set by controls: 0 for no effect and ±100 for the full control effect
Target sequence (Q9HBX9 whole entry, looked up): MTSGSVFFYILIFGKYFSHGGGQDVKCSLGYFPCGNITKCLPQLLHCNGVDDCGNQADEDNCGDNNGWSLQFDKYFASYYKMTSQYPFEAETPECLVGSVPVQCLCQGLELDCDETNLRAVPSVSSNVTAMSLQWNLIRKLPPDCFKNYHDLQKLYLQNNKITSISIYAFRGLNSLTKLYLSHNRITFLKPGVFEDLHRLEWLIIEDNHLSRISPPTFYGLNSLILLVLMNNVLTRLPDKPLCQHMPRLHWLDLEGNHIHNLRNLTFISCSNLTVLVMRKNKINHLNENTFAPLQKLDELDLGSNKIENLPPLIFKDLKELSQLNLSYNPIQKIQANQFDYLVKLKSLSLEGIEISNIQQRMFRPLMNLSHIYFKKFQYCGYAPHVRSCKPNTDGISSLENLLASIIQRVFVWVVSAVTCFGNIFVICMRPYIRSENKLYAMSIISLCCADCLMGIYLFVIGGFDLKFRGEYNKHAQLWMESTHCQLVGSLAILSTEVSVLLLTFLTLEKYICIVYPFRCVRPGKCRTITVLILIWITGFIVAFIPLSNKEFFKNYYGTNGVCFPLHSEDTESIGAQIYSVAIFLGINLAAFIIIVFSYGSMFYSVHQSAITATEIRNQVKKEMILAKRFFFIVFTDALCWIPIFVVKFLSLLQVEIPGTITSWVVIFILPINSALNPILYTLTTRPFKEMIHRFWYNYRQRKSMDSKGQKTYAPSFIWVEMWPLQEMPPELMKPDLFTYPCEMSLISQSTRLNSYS
gsp agonist: activates gsp, the McCune-Albright syndrome mutation; gsp mutant cells, cAMP HTRF, 30 min; Potency, µM (top dose mostly 76.9 µM), inactives show at the highest dose activation (cAMP increase), hits mostly activators; actives 0.13% (n = 340,000); active = well fitted activation curve with a large enough effect; inconclusive = small, poorly fitted or top-dose-only effect, or another doubt; inactive = no such curve, though single readings can be large or run the other way; cell line not stated here;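 note: phosphodiesterase inhibitor Ro 20-1724 added with compounds to block cAMP breakdown; potency is the fitted concentration of half-maximal effect; nearly all actives have a fitted effect of over 60% in size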
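Cells in DMEM/10% FBS with G418 were pretreated with compounds in DMSO plus […] (300 uM stock) for 30 min at 37C. cAMP was measured by HTRF (cAMP-d2 plus anti-cAMP antibody-K) after 30 min at room temperature.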
RXFP1 agonist: activates the human relaxin receptor RXFP1. HEK293T-RXFP1 cAMP TR-FRET, 30 min; response scale: percent of porcine relaxin response, buffer zero. Potency, µM (top dose mostly 57.5 µM), for the others: at the highest dose activation, hits mostly activators. actives 0.3% (n = 370,000). Q9HBX9. AID 2676; active = well fitted activation curve with a large enough effect; inconclusive = small, poorly fitted or top-dose-only effect; note: potency is the fitted concentration of half-maximal effect; % is set by controls: 0 for no effect and ±100 for the full control effect; nearly all actives have a fitted effect of over 60% in size
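HEK293 cells stably expressing RXFP1, treated 30 min at 37C with compounds plus PDE4 inhibitor Ro 20174; cAMP measured by HTRF TR-FRET. Normalized to buffer and 29 nM porcine relaxin; EC50 by Hill fit.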
Akt phos inh: blocks phosphorylation of Akt; activity change, % for hits at 50 µM; Neuro2A IGF-stimulated pAkt S473 HTRF, 20 min; stronger effect = lower value; AID 651550; actives 0.32% (n = 360,000); in the data active = activity change below about -80%; inconclusive = mostly about -51% to -80%; note: % is set by controls: 0 for no effect and ±100 for the full control effect
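Single-point screen (50 µM final compound) in Neuro2A cells stimulated 20 min with 6 nM IGF at 37 deg C. After lysis, Ser473-phosphorylated Akt read by HTRF (ex 330 nm, em 615/665 nm) as the 665/615 ratio.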
gsp antagonist: antagonists of gsp mutant (McCune-Albright syndrome) | gsp-mutant cells, cAMP HTRF, 30 min | Potency, µM (top dose mostly 76.9 µM), without a hit: at the highest dose activity change, negative = inhibition, hits mostly inhibitors | actives 0.4% (n = 340,000) | AID 624288; calls by dose curve; cell line not stated here;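 note: intracellular cAMP measured with PDE inhibitor Ro 20-1724 present during compound exposure; potency is the fitted concentration of half-maximal effect; % is set by controls: 0 for no effect and ±100 for the full control effect; nearly all actives have a fitted effect of over 65% in size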
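HTRF cAMP read-out (cAMP-d2 plus anti-cAMP antibody-K in lysis buffer, 30 min RT). Before lysis, cells are exposed to compounds with […] for 30 min at 37C in DPBS containing Ca/Mg, BSA and Tween 20.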
Active calls of the source: *; i = inactive; ? = inconclusive; . = no result given; [ ] = remark or other dose.

SMILES | RXFP1 antag | gsp agonist | RXFP1 agonist | Akt phos inh | gsp antagonist
COc1ccc(N2CC(c3nc(-c4ccccc4C)no3)CC2=O)cc1Cl (configuration not stated) | -12.4 | . | -1.5% | . | .
COc1cc2c(C(=O)N3CCN(c4ccc(C)cc4)C(C)C3)cn(CC(C)C)c(=O)c2cc1OC (configuration not stated) | . | . | 0.2% | . | .
COc1cc(CNn2nnnc2N)cc(Br)c1OCC(=O)NC(C)(C)C | 0.5 | -19.2% | 1.9% | i | 6.0%
Cc1ccc(/C=N/n2c(-c3cccnc3)n[nH]c2=S)s1 | 9.7 | -19.6% | 0.4% | i | 7.94µM*
CCCCNc1c(-c2ccc(OC)c(SC3CCCCC3)c2)nc2ccc(C)cn12 | . | ? | . | i | 31.6µM*
Fc1cnc(N/N=C/c2ccc(-c3ccc(Br)cc3)o2)nc1N1CCOCC1 | -14.9 | 19.2% | 4.5% | i | 4.1%
CN(C)c1ccc(/C=N/n2c(-c3ccccc3Br)n[nH]c2=S)cc1 | -93.6* | 4.8% | 2.3% | i | ?
CC(=O)c1ccc(N(CC(=O)NC2CCCC2)C(=O)c2csnn2)cc1 | -82.1* | 25.2% | -0.1% | i | 8.4%
Cn1c(CNC(=O)c2ccco2)nnc1SCC(=O)N1CCN(c2ccccc2F)CC1 | -93.5* | 4.5% | -2.5% | i | 2.3%
COc1ccc(-c2nc(C)c(CCNC(=O)c3ccco3)s2)cc1 | . | . | -0.3% | . | .
Cc1ccc2c(C)ccc(O)c2n1 | -70.4* | -27.2% | 0.2% | i | 10.2%
Cc1ccc2scc(N3CCCCC3)c(=O)c2c1 | 6.2 | . | -3.0% | . | .
O=C(NCCN1CCOCC1)c1c(O)nc2ccccn2c1=O | -90.7* | 15.4% | 17.2% | . | 3.0%
CC(C)(C)c1cc(C(=O)CCN2CCOCC2)cc(C(C)(C)C)c1O | -82.7* | 11.1%[15.4 µM] | -0.4% | i | 11.7%
Cc1cc(=O)oc2cc(O[C@@H]3SC[C@@H](O)[C@H](O)[C@H]3O)ccc12 | 7.7 | . | . | . | .
Cc1cccc(CNc2ncnc3ccc(-c4ccc5c(ccn5C)c4)cc23)c1 | . | . | 3.8% | . | .
Fc1ccc(-c2onc3ccc(C4OCCO4)cc23)cc1 | -4.2 | -10.0%[15.4 µM] | -0.9% | i | 11.2µM*
Clc1cnc(N/N=C/c2cccs2)c(Cl)c1 | -13.5 | -43.7% | 0.1% | -103.8%* | -0.2%
CC(=O)N1CCN(S(=O)(=O)c2cccc(C(=O)Nc3ccc4c(c3)OCO4)c2)CC1 | -4.7 | 1.6%[15.4 µM] | 1.5% | i | 11.2µM*
CCCC(CCC)C(=O)NC1CC(=O)N(c2ccc3c(c2)OCCO3)C1 (configuration not stated) | . | . | -0.5% | . | .
CCOc1ccc(C(=O)N2CCN(Cc3cc(=O)n4nc(-c5ccccc5Cl)sc4n3)CC2)cc1 | . | . | -0.8% | . | .
O=C(CN1CCCCCCC1)N/N=C/c1ccccc1F | -0.3 | -47.8% | 2.5% | i | 7.8%
CC1CC(=O)c2cnc(Nc3cccc(C(F)(F)F)c3)nc2C1 (configuration not stated) | -7.4 | ? | 1.9% | -103.8%* | 0.6%[15.4 µM]
COc1ccc(N(CC(=O)Nc2ccc(F)c(F)c2)S(=O)(=O)c2c(C)n[nH]c2C)cc1 | -85.6* | 6.4% | -1.9% | i | ?
COC(=O)c1sc(NC(=S)NNC(=O)c2c(Br)c(C)nn2C)c(C(=O)OC)c1C | 30.7 | ? | 25.1µM* | i | -3.4%
COc1cccc(N(CC(=O)NC(C)c2ccccc2)S(C)(=O)=O)c1 (configuration not stated) | -2.8 | -3.2% | -1.0% | -118.8%* | -1.8%
CC(=O)Nc1c(Cl)cc(Cl)c2c1Cc1cc(Cl)ccc1-2 | -101.0* | -39.1% | . | i | 3.5%
Cc1cccc(-n2ncc(C#N)c2N)c1 | 7.5 | 12.9% | 0.6% | i | 1.8%
